Assay results reported in PubChem BioAssay AID1259418 (Broad Institute, 2018).
About 840 (25%) of roughly 3,400 compounds were called active. Inconclusive results (about 11%) are left out.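 How the source made its calls: active means fitted half-maximal concentration of signal decrease at or below twice the sample's top tested concentration; inconclusive means flat curve between -70 and -30 percent, or poor fit; inactive means flat within 30 percent, signal rise, or potency above limit.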 Not all results are given here. Results with a measured potency or affinity are listed apart.

Assay: inhibitors of Toxoplasma growth in IFN-γ-primed HeLa – cell-based, ME49Luc, luciferase, 72 h, dose response (AID 1259418)
Conditions: T. gondii ME49Luc in IFN-y HeLa, active compounds read low, -100% = high-dose IFN-γ control wells; at 19.5 µM unless noted
With `CS(=O)(=O)NCc1cnc2n1CCN(Cc1cccs1)CC2` the max activity was 48.8% (inactive). For `CCN1C(=O)CCc2cc(NC(=O)Cc3ccccc3Cl)ccc21`, the max activity was -5.27% [at 0.16 µM] (inactive). In the case of `COc1ccc(-c2nc(NCCC3=CCCCC3)c3ccccc3n2)cc1`, the max activity is reported as -27.2% [at 1.35 µM] (inactive). In the case of `CN1[C@@H]2Cn3c(ccc(/C=C/c4ccccc4)c3=O)[C@H]1[C@@H](C(=O)NC1Cc3ccccc3C1)[C@@H]2CO`, the max activity is reported as 15.2% [at 5 µM] (inactive). For `Cc1ccc2c(c1C)-n1cccc1C1(CCN(C(=O)c3ccco3)CC1)N2`, the max activity was 10.9% [at 0.16 µM] (inactive). With `Cc1oc(-c2ccccc2)nc1CSc1nc2c(c(=O)[nH]1)CN(Cc1ccc(Cl)cc1)CC2` the max activity was 14.5% [at 0.16 µM] (inactive). With `Cc1ccc(-c2nc(CSc3nc4c(c(=O)[nH]3)CN(Cc3ccc(F)cc3)CC4)c(C)o2)cc1` the max activity was 26% [at 0.16 µM] (inactive). For `COc1ccc(CN2CCc3nc(SCc4nc(-c5ccc(C)cc5)oc4C)[nH]c(=O)c3C2)cc1`, the max activity was 16.3% (inactive). With `Cc1ccc(-c2nc(CSc3nc4c(c(=O)[nH]3)CN(Cc3ccccc3)CC4)c(C)o2)cc1` the max activity was -18% [at 0.68 µM] (inactive). For `Cc1nc(-c2ccc(F)cc2)sc1-c1ccc(SCCN2CCOCC2)nn1`, the max activity was 231% (inactive). For `O=C(Nc1ccc(F)cc1)Nc1ccc(-c2nc(-c3cccc(Br)c3)co2)cc1`, the max activity was 4.84% [at 10 µM] (inactive). In the case of `COc1ccc(-c2nc(N3CCCC(C)C3)c3ccccc3n2)cc1` (stereo unspecified), the max activity is reported as 20.4% [at 1.35 µM] (inactive). In the case of `O=C(CCC1N=C2c3ccccc3N=C(SCc3cc(=O)n4ccccc4n3)N2C1=O)NCc1ccc2c(c1)OCO2` (stereo unspecified), the max activity is reported as 14.1% [at 0.35 µM] (inactive). For `CCOC(=O)CSC1=Nc2ccccc2C2=NC(CCC(=O)NCc3cccs3)C(=O)N12` (stereo unspecified), the max activity was 13.6% [at 10 µM] (inactive). With `O=C(CCC1N=C2c3ccccc3N=C(SCc3cc(=O)n4ccccc4n3)N2C1=O)NCc1cccs1` (stereo unspecified) the max activity was 13.4% [at 0.16 µM] (inactive). In the case of `Cc1ccc(CSC2=Nc3ccccc3C3=NC(CC(=O)NCc4cccs4)C(=O)N23)c(C)c1` (stereo unspecified), the max activity is reported as 21.5% [at 0.68 µM] (inactive). In the case of `COc1ccccc1CNC(=O)CC1N=C2c3ccccc3N=C(SCc3ccc(F)cc3)N2C1=O` (stereo unspecified), the max activity is reported as 11.2% [at 10 µM] (inactive). In the case of `O=C(CC1N=C2c3ccccc3N=C(SCc3cc(=O)n4cc(Cl)ccc4n3)N2C1=O)NCc1cccs1` (stereo unspecified), the max activity is reported as 41.3% [at 0.35 µM] (inactive). For `Cc1c(Cl)cccc1NC(=O)CN1CCC2(CC1)N=C(c1ccc(F)cc1)C(=O)N2`, the max activity was -21.7% [at 1.35 µM] (inactive). With `Cc1ccc(CC(=O)Nc2ccc(-c3nc(-c4ccc(C)cc4)co3)cc2)cc1` the max activity was 19.1% [at 10 µM] (inactive). In the case of `Cc1oc(-c2ccccc2)nc1Cn1nnc(-c2nc(-c3ccc(Cl)c(F)c3)no2)c1C`, the max activity is reported as 7.02% (inactive). For `Cc1cccc(C2=NC3(CCN(CC(=O)Nc4ccc(C)c(F)c4)CC3)NC2=O)c1`, the max activity was -23% (inactive). In the case of `N#Cc1c(N2C[C@@H]3NCCO[C@H]3C2)c(F)cc2c(=O)c(C(=O)O)cn(C3CC3)c12`, the max activity is reported as 13.7% (inactive). For `COC(=O)Cn1cc(CN2CCCC2c2cc(C(C)C)on2)c2cc(OC)ccc21` (stereo unspecified), the max activity was 14.7% (inactive). In the case of `COc1ccc2c(c1)NC1(CCN(C(=O)Cc3ccc(C)cc3)CC1)c1cccn1-2`, the max activity is reported as 5.57% [at 0.35 µM] (inactive). For `CCCCc1ccc(Nc2ncnc3c2cnn3-c2ccc(Cl)cc2)cc1`, the max activity was -18.1% [at 5 µM] (inactive). With `Cc1cccc(-c2nc(CN3CCc4c(sc5c4CCCC5)C3c3ccccc3)c(C)o2)c1` (stereo unspecified) the max activity was 18.5% (inactive). With `O=C(CCC1N=C2c3ccccc3N=C(SCc3ccc(F)cc3)N2C1=O)NCc1cccs1` (stereo unspecified) the max activity was 11.9% [at 1.35 µM] (inactive). For `O=C(CCC1N=C2c3ccccc3N=C(SCc3ccc(Cl)cc3)N2C1=O)NCc1ccc2c(c1)OCO2` (stereo unspecified), the max activity was -24.4% [at 0.35 µM] (inactive). With `O=C(CC1N=C2c3ccccc3N=C(SCc3ccc(Cl)cc3)N2C1=O)NC1CCCCC1` (stereo unspecified) the max activity was -16.8% [at 0.35 µM] (inactive). For `Cc1ccc(CSC2=Nc3ccccc3C3=NC(CC(=O)NCc4cccs4)C(=O)N23)cc1` (stereo unspecified), the max activity was 21.6% [at 2.6 µM] (inactive). For `O=C(CCC1N=C2c3ccccc3N=C(SCc3ccccc3F)N2C1=O)NCc1ccc2c(c1)OCO2` (stereo unspecified), the max activity was 17.7% [at 0.16 µM] (inactive). With `Cc1ccc2c(c1)cc(S(=O)(=O)c1ccccc1)c(=O)n2CC(=O)NC1CCCC1` the max activity was -10.6% [at 0.35 µM] (inactive). In the case of `COc1ccc(CNC(=O)Nc2ccc(-c3nc(-c4ccccc4)co3)cc2)cc1`, the max activity is reported as 134% (inactive). In the case of `O=C(Cc1ccccc1)N1CCC2(CC1)Nc1cc(F)ccc1-n1cccc12`, the max activity is reported as 8.98% [at 0.68 µM] (inactive). For `COc1ccccc1CNC(=O)CCC1N=C2c3ccccc3N=C(SCC#N)N2C1=O` (stereo unspecified), the max activity was 14.4% [at 1.35 µM] (inactive). In the case of `C=CCNc1ncnc2c1cnn2-c1ccc(Cl)cc1`, the max activity is reported as 134% [at 0.35 µM] (inactive). With `CCOC(=O)CC(=O)Nc1ccc(-c2nc(-c3cc(C)ccc3C)co2)cc1` the max activity was -6.71% [at 0.35 µM] (inactive). With `CCC(C(=O)N1CCC2(CC1)Nc1ccc(C)c(C)c1-n1cccc12)c1ccccc1` (stereo unspecified) the max activity was 8.62% [at 2.6 µM] (inactive). With `CCOC(=O)C1CCCN(C(=O)Cn2cccc2-c2nc(-c3ccc(C)cc3)cs2)C1` (stereo unspecified) the max activity was -28.8% (inactive). In the case of `Cc1ccc(-c2csc(-c3cccn3CC(=O)N3CCC(N4CCCCC4)CC3)n2)cc1`, the max activity is reported as 6.16% [at 0.16 µM] (inactive). In the case of `CCOC(=O)C1CCN(C(=O)Cn2cccc2-c2nc(-c3ccc(C)cc3)cs2)CC1`, the max activity is reported as 11.7% (inactive). For `CCN1CCCC1CNC(=O)Cn1cccc1-c1nc(-c2ccccc2)cs1` (stereo unspecified), the max activity was -11% (inactive). With `COCCN1CCc2nc(SCc3nc(-c4ccc(OC)c(OC)c4)oc3C)[nH]c(=O)c2C1` the max activity was 34.3% [at 10 µM] (inactive). In the case of `CN1C(=O)CCc2cc(NC(=O)c3cccs3)ccc21`, the max activity is reported as 71.4% (inactive). In the case of `Cc1ccc(C)c(NC(=O)N2CCN(Cc3nc(-c4ccccc4C)oc3C)CC2)c1`, the max activity is reported as 4.41% [at 2.6 µM] (inactive).
